Data on twelve molecules can be found in PubChem BioAssay (Tox21).

The nature of experiment [1]: qHTS assay to identify small molecule antagonists of the estrogen related receptor (ERR) signaling pathway from Tox21 library - cell viability counter screen (AID 1224834). Note: nearly all actives have a fitted effect of over 30% in size. Note: potency is the fitted concentration of half-maximal effect. In a few lines: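 Viability readout (CellTiter-Fluor fluorescence, 30 min at 37 C) multiplexed with the ERR assay; cells treated 17.5 h at 37 C with compounds delivered in DMSO.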
The target in experiment [2] is Luciferin 4-monooxygenase (Photinus pyralis) (UniProt P08659). Briefly: qHTS assay to identify small molecule inhibitors of firefly luciferase (AID 1224835). Note: nearly all actives have a fitted effect of over 25% in size. Note: potency is the fitted concentration of half-maximal effect. Summed up:
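Biochemical qHTS: compounds run as interplate titrations against purified firefly enzyme, with D-luciferin and ATP each at its KM concentration. Light output recorded by CCD imaging.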

Experiment [3] is described as follows: qHTS assay to identify small molecule agonists of the constitutive androstane receptor (CAR) signaling pathway - cell viability counter screen (AID 1224836). Note: series mostly up to about 92 µM; nearly all actives have a fitted effect of over 45% in size. Summed up:
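Cells were seeded and incubated 4 hrs. Compounds were added across 15 concentrations together with PK11195 at 0.75 uM final. Plates were incubated 23 hrs at 37 C. CellTiter-Fluor was added and fluorescence measured.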

Experiment [4] is described as follows: qHTS assay to identify small molecule antagonists of the constitutive androstane receptor (CAR) signaling pathway - cell viability counter screen (AID 1224837). Note: nearly all actives have a fitted effect of over 45% in size. Note: potency is the fitted concentration of half-maximal effect. Summed up: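 Fluorescence from CellTiter-Fluor served as the viability signal. Human hepatoma HepG2 cells stably bearing hCAR and CYP2B6-2.2kb received compound plus CITCO (50 nM final) for 23 hr.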

Experiment [5] can be described thus: qHTS assay to identify small molecule antagonists of the estrogen related receptor signaling pathway with the pleiotropic PPARgamma coactivator (PGC) from Tox21 10K library - cell viability counter screen (AID 1224840; active = well fitted cell-killing curve with a large enough effect in the repeat runs, not every such curve was filed as active; note: nearly all actives have a fitted effect of over 40% in size; note: potency is the fitted concentration of half-maximal effect). In a few lines: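 Compounds in DMSO, alongside positive and negative controls, were pinned onto PGC/ERR cells (2,000 per well). Exposure lasted 17.5 hours at 37 C, followed by a 30-minute CellTiter-Fluor incubation and fluorescence reading.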

The target of experiment [6] is Thyrotropin receptor (Homo sapiens) (UniProt P16473). Briefly: qHTS assay to identify small molecule agonists of the thyroid stimulating hormone receptor (TSHR) signaling pathway (AID 1224843; calls by dose curve; note: nearly all actives have a fitted effect of over 45% in size). In a few lines:
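Steps: seed 800 TSHR-HEK293 cells per well; add test compound and hold 30 min at ambient temperature; dispense cAMP-d2 then anti-cAMP cryptate; incubate 1 h at ambient; measure fluorescence intensity.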

For experiment [7], the target named is Nuclear receptor subfamily 1 group I member 3 (Homo sapiens) (UniProt Q14994). Briefly: qHTS assay to identify small molecule antagonists of the constitutive androstane receptor (CAR) signaling pathway (AID 1224838).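 Note: HepG2 cells stably expressing hCAR with CYP2B6 luciferase reporter stimulated by CITCO; nearly all actives have a fitted effect of over 40% in size.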 Note: potency is the fitted concentration of half-maximal effect. In a few lines:
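Quantitative HTS in double-stable HepG2-CYP2B6-hCAR cells. After 4 h plating, cells get compound (15 concentrations) and CITCO at 50 nM final, incubate 24 h at 37 C, then ONE-Glo luminescence is read.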

The target is the same in experiment [8]. Briefly: qHTS assay to identify small molecule agonists of the constitutive androstane receptor (CAR) signaling pathway (AID 1224839).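 Note: HepG2 cells stably carrying human CAR and a CYP2B6 luciferase reporter; series mostly up to about 92 µM; nearly all actives have a fitted effect of over 15% in size.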 Summed up: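 Cells were plated and incubated 4 hrs, then dosed with compounds at 15 concentrations. PK11195 was added to 0.75 uM final. After 24 hrs at 37 C, luciferase luminescence was measured.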

Where “and” joins values, the source holds several entries; their conditions need not be identical. Equal entries are not always repeated. Results filed as inconclusive are left out. A structure can be active in one record and inactive in another. Calls of active or inactive are those of the source. Unless noted, calls come from the whole dose curve; as a rule, active = well fitted curve in the direction sought with a large enough effect in the repeat runs; inconclusive = weak or mixed curves; inactive = no such curve, though single readings can be large; an effect the other way counts as inactive or inconclusive.

Chain of Thyrotropin receptor (Homo sapiens) (P16473 whole entry, looked up): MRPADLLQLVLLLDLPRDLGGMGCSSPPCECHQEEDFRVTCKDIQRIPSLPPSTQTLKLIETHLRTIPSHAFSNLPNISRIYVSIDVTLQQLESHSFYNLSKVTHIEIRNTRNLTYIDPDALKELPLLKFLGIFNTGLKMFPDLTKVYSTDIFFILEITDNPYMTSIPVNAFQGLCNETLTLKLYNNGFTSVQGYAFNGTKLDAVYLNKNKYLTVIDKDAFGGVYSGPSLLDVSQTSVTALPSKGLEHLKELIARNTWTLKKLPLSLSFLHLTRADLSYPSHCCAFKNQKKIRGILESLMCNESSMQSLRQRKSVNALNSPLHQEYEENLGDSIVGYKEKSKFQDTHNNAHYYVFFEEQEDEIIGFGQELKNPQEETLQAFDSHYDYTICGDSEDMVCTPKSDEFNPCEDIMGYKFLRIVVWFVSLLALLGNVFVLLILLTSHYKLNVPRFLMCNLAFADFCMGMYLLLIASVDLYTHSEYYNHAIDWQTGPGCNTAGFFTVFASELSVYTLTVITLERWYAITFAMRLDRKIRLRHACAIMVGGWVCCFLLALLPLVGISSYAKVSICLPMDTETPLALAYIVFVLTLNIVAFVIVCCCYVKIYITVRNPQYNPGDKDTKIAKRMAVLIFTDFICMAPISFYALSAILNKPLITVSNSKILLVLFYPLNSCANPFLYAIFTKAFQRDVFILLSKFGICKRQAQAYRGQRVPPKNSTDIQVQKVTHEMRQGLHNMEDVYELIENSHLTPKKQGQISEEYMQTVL
Chain of Luciferin 4-monooxygenase (Photinus pyralis) (P08659 whole entry, looked up): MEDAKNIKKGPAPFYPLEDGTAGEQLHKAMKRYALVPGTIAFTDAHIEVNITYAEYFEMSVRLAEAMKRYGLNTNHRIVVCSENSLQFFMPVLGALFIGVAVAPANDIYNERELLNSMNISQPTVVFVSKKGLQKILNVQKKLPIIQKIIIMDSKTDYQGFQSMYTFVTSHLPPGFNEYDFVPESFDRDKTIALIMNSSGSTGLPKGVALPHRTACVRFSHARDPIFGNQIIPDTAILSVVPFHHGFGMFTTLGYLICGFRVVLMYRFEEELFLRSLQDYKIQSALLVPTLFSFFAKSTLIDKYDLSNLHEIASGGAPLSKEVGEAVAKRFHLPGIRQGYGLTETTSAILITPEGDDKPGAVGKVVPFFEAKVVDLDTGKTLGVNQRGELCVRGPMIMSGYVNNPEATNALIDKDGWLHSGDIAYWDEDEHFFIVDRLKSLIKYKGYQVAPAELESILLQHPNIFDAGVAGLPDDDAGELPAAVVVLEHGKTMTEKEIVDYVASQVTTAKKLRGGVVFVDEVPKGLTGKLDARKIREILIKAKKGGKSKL
Chain of Nuclear receptor subfamily 1 group I member 3 (Homo sapiens) (Q14994 whole entry, looked up): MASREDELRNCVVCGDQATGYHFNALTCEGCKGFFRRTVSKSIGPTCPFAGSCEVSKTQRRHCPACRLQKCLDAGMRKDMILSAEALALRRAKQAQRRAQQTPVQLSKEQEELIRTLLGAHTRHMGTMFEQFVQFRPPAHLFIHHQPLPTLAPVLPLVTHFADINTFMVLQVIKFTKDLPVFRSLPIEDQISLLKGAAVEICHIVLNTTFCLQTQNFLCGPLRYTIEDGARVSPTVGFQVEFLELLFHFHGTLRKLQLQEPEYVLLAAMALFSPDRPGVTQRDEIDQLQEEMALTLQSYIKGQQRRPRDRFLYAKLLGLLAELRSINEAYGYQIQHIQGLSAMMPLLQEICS

Consider `Nc1ccc(-c2ccc(N)c(Cl)c2)cc1Cl`, for which the Potency in experiment [1] is 54.5 µM (active); in experiment [2] it was 35.8 µM (active) and 33.2 µM (active) and 12.6 µM (active); in experiment [5] it was “inactive and 27.3 µM (active)”. Further, the Potency result in experiment [3], in experiment [4] and in experiment [6] was “inactive” in each case.
Take `COc1ccc(N)cc1`: the Potency entry in experiment [2], in experiment [3], in experiment [4], in experiment [5] and in experiment [6] was “inactive” each time.
For the molecule `O=S(=O)(O)O`, the Potency result in experiment [1], in experiment [3], in experiment [4] and in experiment [5] was “inactive” in each case.
In the case of `CCC[N+]1(C)CCCCC1`, the Potency entry in experiment [1], in experiment [2], in experiment [3], in experiment [4], in experiment [5] and in experiment [6] was “inactive” in each case.
`CCCC[N+]1(C)CCCCC1`: the Potency result in experiment [1], in experiment [2], in experiment [3], in experiment [4], in experiment [5] and in experiment [6] was “inactive” in each case.
On to `O=C(O)C(Cl)Cl`, for which the Potency entry in experiment [1], in experiment [2], in experiment [3], in experiment [4], in experiment [5] and in experiment [6] was “inactive” each time.
As to `CCC(=O)C(CC(C)N(C)C)(c1ccccc1)c1ccccc1` (configuration not stated), the Potency entry in experiment [1], in experiment [3], in experiment [4], in experiment [7], in experiment [8] and in experiment [5] was “inactive” throughout. Moreover, the Potency entry in experiment [6] is “inactive”.
With `C=CCOC(Cn1ccnc1)c1ccc(Cl)cc1Cl` (configuration not stated), the Potency in experiment [1] is 30.7 µM (active) and 48.6 µM (active) and 29.8 µM (active); in experiment [4], 61.1 µM (active); in experiment [7], 38.7 µM (active) and 48.6 µM (active) and inactive; in experiment [5], 48.6 µM (active) and inactive. For the same molecule, the Potency entry in experiment [2] and in experiment [6] was “inactive” throughout.
As for `C[N+](C)(C)Cc1ccccc1`, the Potency entry in experiment [1], in experiment [2], in experiment [3], in experiment [4], in experiment [5] and in experiment [6] was “inactive” throughout.
Consider `CCCCCCCCCCn1cc[n+](C)c1`, for which, in experiment [1], the Potency entry was “inactive and 8.62 µM (active)”. In addition, the Potency result in experiment [2], in experiment [4] and in experiment [5] was “inactive” in each case.
For the molecule `Nc1ccccc1`, the Potency result in experiment [1], in experiment [3], in experiment [4], in experiment [5] and in experiment [6] was “inactive” throughout.
With `CCCCCCCCCCCC(=O)O`, the Potency entry in experiment [1], in experiment [3], in experiment [4], in experiment [5] and in experiment [6] was “inactive” throughout. For the same molecule, the Potency in experiment [2] is 40 µM (active) and 57.6 µM (active) and 71 µM (active).
